Results from PubChem BioAssay (EPA / NIEHS).
Activity calls are given as the source filed them. Rule for the calls: active = hit-call score of the fitted dose curve at least 0.9, where 1 is the maximum; inactive = score below 0.9.

assay: ATG_AP_1_CIS: Attagene CIS-FACTORIAL HepG2 Assay for human Activator Protein 1 (AP-1) (AID 2282931); settings: HepG2 Attagene cis-factorial AP-1 reporter mRNA; actives raise or lower the signal
Outline: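 HepG2 cells transiently transfected with cis-element-driven multiplex reporter units; 24 h compound exposure. Reporter mRNA quantified by RT-PCR, FAM-labelled fragments resolved by capillary electrophoresis; bidirectional fit versus DMSO baseline.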

Row | SMILES | outcome | AC50
1 | C1=COCCC1 | inactive | –
2 | NC(=O)c1cccnc1 | inactive | –
3 | COC(=O)c1cccc(C(=O)OC)c1 | inactive | –
4 | CC(C)(O)CCc1ccccc1 | inactive | –
5 | NNC(=O)OCc1ccccc1 | inactive | –
6 | CC(CO)c1ccccc1 (centres undefined) | inactive | –
7 | CCCCCC1CCC(=O)O1 (centres undefined) | inactive | –
8 | c1ccc2scnc2c1 | inactive | –
9 | C=C1CC/C=C(\C)CC[C@@H]2[C@@H]1CC2(C)C | inactive | –
10 | CC/C=C\CCOC(C)OCC (centres undefined) | inactive | –
11 | C=C(C)C(N)=O | inactive | –
12 | CC1=CC[C@@H]2C[C@H]1C2(C)C | inactive | –
13 | CCCCCCCCOC(=O)c1ccc(O)cc1 | inactive | –
14 | CC(C)(C)c1ccc(S)cc1 | inactive | –
15 | CCOC(=O)C(=O)OCC | inactive | –
16 | C1CCCNCC1 | inactive | –
17 | CCCCCCC(C)O (centres undefined) | inactive | –

Row | SMILES | outcome | AC50
18 | CC1(C)CC(N)CC(C)(CN)C1 (centres undefined) | inactive | –
19 | CN1CCc2cccc3c2[C@H]1Cc1ccc(O)c(O)c1-3 | – | 3.75 µM (active)
20 | CCCCOCCOCCO | inactive | –
21 | CCn1cc(C(=O)O)c(=O)c2ccc(C)nc21 | inactive | –
22 | C=CC(=O)OCC(CO)(COC(=O)C=C)COC(=O)C=C | – | 100 µM (active)
23 | CC/C=C\CCOC(=O)C(C)C | inactive | –
24 | Nc1ccn([C@H]2CC[C@@H](CO)O2)c(=O)n1 | inactive | –
25 | CC(=O)OCC=C(C)CCC=C(C)CCC=C(C)C | – | 48.1 µM (active)
26 | NC(N)=S | inactive | –
27 | CC(=O)C1C(=O)C=C(C)OC1=O (centres undefined) | inactive | –
28 | CC(C)CCOC(=O)CC(C)C | inactive | –
29 | CC(C)=CC(=O)O | inactive | –
30 | CCCCCc1cccc(=O)o1 | inactive | –
31 | CCO[Si](CCC#N)(OCC)OCC | inactive | –
32 | CC(C)COC(=O)c1ccccc1O | inactive | –
33 | O=C(C=Cc1ccccc1)OCCCc1ccccc1 | inactive | –
34 | O=C1CCC(=O)N1 | inactive | –

assay: ATG_AP_2_CIS: Attagene CIS-FACTORIAL HepG2 Assay for human Activator Protein 2 (AP-2) (AID 2282932); settings: HepG2 AP-2 cis-reporter, Attagene transcription factor profiling; actives raise or lower the signal
Outline: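 HepG2 cells transiently transfected with cis-element reporter units and exposed for 24 h. Reporter mRNA measured by RT-PCR, FAM labelling, HpaI digestion and capillary electrophoresis. Changes in either direction fitted relative to DMSO.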

Row | SMILES | outcome | AC50
35 | C1=COCCC1 | inactive | –
36 | NC(=O)c1cccnc1 | inactive | –
37 | COC(=O)c1cccc(C(=O)OC)c1 | inactive | –
38 | CC(C)(O)CCc1ccccc1 | inactive | –
39 | NNC(=O)OCc1ccccc1 | inactive | –
40 | CC(CO)c1ccccc1 (centres undefined) | inactive | –
41 | CCCCCC1CCC(=O)O1 (centres undefined) | inactive | –
42 | c1ccc2scnc2c1 | inactive | –
43 | C=C1CC/C=C(\C)CC[C@@H]2[C@@H]1CC2(C)C | inactive | –
44 | CC/C=C\CCOC(C)OCC (centres undefined) | inactive | –
45 | C=C(C)C(N)=O | inactive | –
46 | CC1=CC[C@@H]2C[C@H]1C2(C)C | inactive | –
47 | CCCCCCCCOC(=O)c1ccc(O)cc1 | inactive | –
48 | CC(C)(C)c1ccc(S)cc1 | inactive | –
49 | CCOC(=O)C(=O)OCC | inactive | –
50 | C1CCCNCC1 | inactive | –
51 | CCCCCCC(C)O (centres undefined) | inactive | –

Row | SMILES | outcome | AC50
52 | CC1(C)CC(N)CC(C)(CN)C1 (centres undefined) | inactive | –
53 | CN1CCc2cccc3c2[C@H]1Cc1ccc(O)c(O)c1-3 | inactive | –
54 | CCCCOCCOCCO | inactive | –
55 | CCn1cc(C(=O)O)c(=O)c2ccc(C)nc21 | inactive | –
56 | C=CC(=O)OCC(CO)(COC(=O)C=C)COC(=O)C=C | – | 27.8 µM (active)
57 | CC/C=C\CCOC(=O)C(C)C | inactive | –
58 | Nc1ccn([C@H]2CC[C@@H](CO)O2)c(=O)n1 | inactive | –
59 | CC(=O)OCC=C(C)CCC=C(C)CCC=C(C)C | – | 145 µM (active)
60 | NC(N)=S | inactive | –
61 | CC(=O)C1C(=O)C=C(C)OC1=O (centres undefined) | inactive | –
62 | CC(C)CCOC(=O)CC(C)C | inactive | –
63 | CC(C)=CC(=O)O | inactive | –
64 | CCCCCc1cccc(=O)o1 | inactive | –
65 | CCO[Si](CCC#N)(OCC)OCC | inactive | –
66 | CC(C)COC(=O)c1ccccc1O | inactive | –
67 | O=C(C=Cc1ccccc1)OCCCc1ccccc1 | inactive | –
68 | O=C1CCC(=O)N1 | inactive | –

assay: ATG_BRE_CIS: Attagene CIS-FACTORIAL HepG2 Assay for human Bone Morphogenetic Protein (BMP) Response Element (BRE) (AID 2282933); settings: HepG2 BMP response element reporter, Attagene transcription factor profiling; actives raise or lower the signal
Outline: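 Multiplexed cis-reporter assay, HepG2, 24 h exposure. mRNA from reporter units quantified via RT-PCR/CE; DMSO baseline; bidirectional curve fit.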

Row | SMILES | outcome | AC50
69 | C1=COCCC1 | inactive | –
70 | NC(=O)c1cccnc1 | inactive | –
71 | COC(=O)c1cccc(C(=O)OC)c1 | inactive | –
72 | CC(C)(O)CCc1ccccc1 | inactive | –
73 | NNC(=O)OCc1ccccc1 | inactive | –
74 | CC(CO)c1ccccc1 (centres undefined) | inactive | –
75 | CCCCCC1CCC(=O)O1 (centres undefined) | inactive | –
76 | c1ccc2scnc2c1 | inactive | –
77 | C=C1CC/C=C(\C)CC[C@@H]2[C@@H]1CC2(C)C | inactive | –
78 | CC/C=C\CCOC(C)OCC (centres undefined) | inactive | –
79 | CC1=CC[C@@H]2C[C@H]1C2(C)C | inactive | –
80 | CCCCCCCCOC(=O)c1ccc(O)cc1 | inactive | –
81 | CC(C)(C)c1ccc(S)cc1 | inactive | –
82 | CCOC(=O)C(=O)OCC | inactive | –
83 | C1CCCNCC1 | inactive | –
84 | CCCCCCC(C)O (centres undefined) | inactive | –

Row | SMILES | outcome | AC50
85 | CC1(C)CC(N)CC(C)(CN)C1 (centres undefined) | inactive | –
86 | CN1CCc2cccc3c2[C@H]1Cc1ccc(O)c(O)c1-3 | inactive | –
87 | CCCCOCCOCCO | inactive | –
88 | CCn1cc(C(=O)O)c(=O)c2ccc(C)nc21 | inactive | –
89 | C=CC(=O)OCC(CO)(COC(=O)C=C)COC(=O)C=C | – | 100 µM (active)
90 | CC/C=C\CCOC(=O)C(C)C | inactive | –
91 | Nc1ccn([C@H]2CC[C@@H](CO)O2)c(=O)n1 | inactive | –
92 | CC(=O)OCC=C(C)CCC=C(C)CCC=C(C)C | inactive | –
93 | NC(N)=S | inactive | –
94 | CC(=O)C1C(=O)C=C(C)OC1=O (centres undefined) | inactive | –
95 | CC(C)CCOC(=O)CC(C)C | inactive | –
96 | CCO[Si](CCC#N)(OCC)OCC | inactive | –
97 | CC(C)COC(=O)c1ccccc1O | inactive | –
98 | O=C(C=Cc1ccccc1)OCCCc1ccccc1 | inactive | –
99 | O=C1CCC(=O)N1 | inactive | –
